Source: PubChem BioAssay
Inconclusive results are not listed. Active and inactive are the calls of the source. Unless noted, cut-off not given; nearly all actives show AC50 up to about 26 µM.

Assay: growth inhibition of DIPG glioma cells, dose response, cell-based, SU-DIPG-XVII, MIPE5.0, CellTiter-Glo, qHTS (AID 1347060);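 on AC50: cells exposed to compound for 48 hours before viability readout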
Settings: SU-DIPG-XVII viability, CellTiter-Glo ATP luminescence

SMILES	outcome	AC50
CC[C@H](NC(C)C)[C@H](O)c1ccc(O)c2[nH]c(=O)ccc12	inactive	
COc1cccc(-c2cc(=O)c3ccccc3o2)c1N	inactive	
COc1cc2nccc(Oc3ccc(NC(=O)Nc4ccc(F)cc4F)c(F)c3)c2cc1OC		5.25 µM (active)
O=Nc1c(-c2c(O)[nH]c3cc(Br)ccc23)[nH]c2ccccc12		8.33 µM (active)
O=c1[nH]nc(Sc2ncc([N+](=O)[O-])s2)n1-c1ccc2c(c1)OCCO2		3.72 µM (active)
N[C@H](CSC(c1ccccc1)(c1ccccc1)c1ccccc1)C(=O)O	inactive	
CS(=O)c1ccc(-c2nc(-c3ccc(F)cc3)c(-c3ccncc3)[nH]2)cc1 (stereo not drawn)	inactive	
O=c1cc(-c2cccc3c2Sc2ccccc2S3)oc(N2CCOCC2)c1	inactive	
COc1nccc(-c2c(-c3ccc(F)cc3)ncn2C2CCC(O)CC2)n1 (stereo not drawn)	inactive	
CCc1c2c(nc3ccc(O)cc13)-c1cc3c(c(=O)n1C2)COC(=O)[C@]3(O)CC		0.00833 µM (active)
CCOc1cc(C(=O)Nc2ccc(Cl)c(-c3nc4ccccc4[nH]3)c2)cc(OCC)c1OCC	inactive	
O=C(O)CCc1ccc(NCc2cccc(Oc3ccccc3)c2)cc1	inactive	
Oc1ccc2ccccc2c1SSc1c(O)ccc2ccccc12		14.8 µM (active)
CC(Oc1ccc(O)cc1)(P(=O)(O)O)P(=O)(O)O	inactive	
CCN(CC)CCCC(C)Nc1nc(C)cc(Nc2ccc3nc(C)cc(N)c3c2)n1 (stereo not drawn)	inactive	
CN1C(=O)C(Cc2c[nH]c3ccccc23)NC1=S (stereo not drawn)	inactive	
COc1ccc([C@@H]2CNC(=O)C2)cc1OC1CCCC1	inactive	
O=C1Nc2ccc(I)cc2/C1=C/c1cc(Br)c(O)c(Br)c1	inactive	
O=C(O)C1CCCN(CCC=C(c2ccccc2)c2ccccc2)C1 (stereo not drawn)	inactive	
CCOc1ccc(Nc2nc(-c3c(C)nc4ccccn34)cs2)cc1		0.0661 µM (active)

SMILES	outcome	AC50
Nc1ncnc2nc(-c3ccc(N4CCOCC4)nc3)cc(-c3cccc(Br)c3)c12	inactive	
O=C1NC(=O)C(c2ccccc2[N+](=O)[O-])=C1Nc1ccc(O)c(Cl)c1	inactive	
Fc1ccc(Cl)cc1-c1nc(Nc2ccncc2)c2nccnc2n1		23.5 µM (active)
Cc1cc(NC(=O)Nc2ccc(N(C)C)cc2)c2cc(F)cc(F)c2n1	inactive	
Cc1ccc(/C=N/NC(=O)c2ccccc2Oc2ccccc2)o1	inactive	
O=C(O)c1ccc2cc(-c3ccc(O)c(C45CC6CC(CC(C6)C4)C5)c3)ccc2c1		0.59 µM (active)
COc1cc(OC)c(NC(=O)Nc2cc(C)on2)cc1Cl	inactive	
NC(=O)c1ccc2[nH]ccc2c1	inactive	
Cc1[nH]c(/C=C2\C(=O)Nc3ccccc32)c(C)c1CCC(=O)O		16.6 µM (active)
CCOC(=O)C1=C(C)NC(=S)NC1c1cccc(O)c1 (stereo not drawn)	inactive	
CCOC(=O)C1=C(N)Oc2ccc(Br)cc2C1C(C#N)C(=O)OCC (stereo not drawn)		26.3 µM (active)
Cc1cc(I)ccc1Nc1c(C(=O)NOCC2CC2)cc(F)c(F)c1F		5.9 µM (active)
COc1ccc(CCN(C)CCCOc2ccc(S(=O)(=O)c3c(C(C)C)c4ccccc4n3C)cc2)cc1OC		18.6 µM (active)
CCC(C)N(C)C(=O)c1cc2ccccc2c(-c2ccccc2Cl)n1 (stereo not drawn)	inactive	
COC1CCC(C(=O)c2ccc3nc4c(cc3c2)CCCO4)CC1 (stereo not drawn)	inactive	
O=C(O)c1ccc(-c2c[nH]c3ncc(-c4ccccc4)cc23)cc1C1CCCC1	inactive	
CC(C)[C@H](CO)Nc1nc(Nc2ccc(C(=O)O)c(Cl)c2)c2ncn(C(C)C)c2n1	inactive	
CCCCC[C@H](O)/C=C/[C@H]1[C@H](O)CC(=O)[C@@H]1C/C=C\CCCC(=O)O	inactive	
N#Cc1c(O)c2c(-c3ccc(-c4ccccc4O)cc3)csc2[nH]c1=O	inactive	
O=c1[nH]c(-c2ccc(C(F)(F)F)cc2)nc2c1CSCC2	inactive	

Assay: growth inhibition of DIPG glioma cells, dose response, cell-based, SU-DIPG-XIII, MIPE4.0, CellTiter-Glo, qHTS (AID 1347061; cut-off not given, nearly all actives have AC50 up to about 37 µM;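 further: cells exposed to compound for 48 hours before readout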)
Settings: SU-DIPG-XIII viability, CellTiter-Glo ATP luminescence

SMILES	outcome	AC50
CC[C@H](NC(C)C)[C@H](O)c1ccc(O)c2[nH]c(=O)ccc12	inactive	
COc1cccc(-c2cc(=O)c3ccccc3o2)c1N	inactive	
O=Nc1c(-c2c(O)[nH]c3cc(Br)ccc23)[nH]c2ccccc12	inactive	
O=c1[nH]nc(Sc2ncc([N+](=O)[O-])s2)n1-c1ccc2c(c1)OCCO2		5.9 µM (active)
N[C@H](CSC(c1ccccc1)(c1ccccc1)c1ccccc1)C(=O)O	inactive	
O=c1cc(-c2cccc3c2Sc2ccccc2S3)oc(N2CCOCC2)c1	inactive	
COc1nccc(-c2c(-c3ccc(F)cc3)ncn2C2CCC(O)CC2)n1 (stereo not drawn)	inactive	
CCOc1cc(C(=O)Nc2ccc(Cl)c(-c3nc4ccccc4[nH]3)c2)cc(OCC)c1OCC		10.5 µM (active)
O=C(O)CCc1ccc(NCc2cccc(Oc3ccccc3)c2)cc1	inactive	
CC(Oc1ccc(O)cc1)(P(=O)(O)O)P(=O)(O)O	inactive	
CCN(CC)CCCC(C)Nc1nc(C)cc(Nc2ccc3nc(C)cc(N)c3c2)n1 (stereo not drawn)	inactive	
CN1C(=O)C(Cc2c[nH]c3ccccc23)NC1=S (stereo not drawn)	inactive	
O=C(O)C1CCCN(CCC=C(c2ccccc2)c2ccccc2)C1 (stereo not drawn)	inactive	
O=C1NC(=O)C(c2ccccc2[N+](=O)[O-])=C1Nc1ccc(O)c(Cl)c1	inactive	
Fc1ccc(Cl)cc1-c1nc(Nc2ccncc2)c2nccnc2n1	inactive	
Cc1cc(NC(=O)Nc2ccc(N(C)C)cc2)c2cc(F)cc(F)c2n1	inactive	
COc1cc(OC)c(NC(=O)Nc2cc(C)on2)cc1Cl	inactive	
NC(=O)c1ccc2[nH]ccc2c1	inactive	
CCOC(=O)C1=C(C)NC(=S)NC1c1cccc(O)c1 (stereo not drawn)	inactive	
CCOC(=O)C1=C(N)Oc2ccc(Br)cc2C1C(C#N)C(=O)OCC (stereo not drawn)	inactive	
CC(C)[C@H](CO)Nc1nc(Nc2ccc(C(=O)O)c(Cl)c2)c2ncn(C(C)C)c2n1	inactive	
CCCCC[C@H](O)/C=C/[C@H]1[C@H](O)CC(=O)[C@@H]1C/C=C\CCCC(=O)O	inactive	
N#Cc1c(O)c2c(-c3ccc(-c4ccccc4O)cc3)csc2[nH]c1=O	inactive	
